Screening data as filed in PubChem BioAssay.
Sampled rows, rich in hits. Any-hit rate of the full collection: about 11%.
JMJD2E inh: inhibitors of human JMJD2E histone demethylase; B2RXH2; hit rate 1.6% among 230,000; Potency, µM (doses to about 57.1 µM), hits mostly inhibitors; JMJD2E catalytic domain, FDH-coupled NADH fluorescence (FDH is formaldehyde dehydrogenase); AID 2147; further: nearly all actives have a fitted effect of over 50% in size
Target sequence (B2RXH2 1-337 limits assumed): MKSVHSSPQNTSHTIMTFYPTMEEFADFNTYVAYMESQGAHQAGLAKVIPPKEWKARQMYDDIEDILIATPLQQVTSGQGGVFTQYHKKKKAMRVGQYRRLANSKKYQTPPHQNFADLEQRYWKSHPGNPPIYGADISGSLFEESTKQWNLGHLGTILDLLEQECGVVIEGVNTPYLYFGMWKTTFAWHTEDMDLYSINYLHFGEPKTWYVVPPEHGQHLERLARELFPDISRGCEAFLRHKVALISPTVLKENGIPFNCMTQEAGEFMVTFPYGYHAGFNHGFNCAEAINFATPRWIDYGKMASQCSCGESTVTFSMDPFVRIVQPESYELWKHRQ
HPGD inh: blocks human HPGD enzyme activity; P15428; Potency, µM, actives largely listed as inhibitors; purified HPGD, NADH fluorescence kinetic, PGE2 substrate; AID 894; hit rate 4.3% among 150,000
Target sequence (P15428 whole entry, looked up): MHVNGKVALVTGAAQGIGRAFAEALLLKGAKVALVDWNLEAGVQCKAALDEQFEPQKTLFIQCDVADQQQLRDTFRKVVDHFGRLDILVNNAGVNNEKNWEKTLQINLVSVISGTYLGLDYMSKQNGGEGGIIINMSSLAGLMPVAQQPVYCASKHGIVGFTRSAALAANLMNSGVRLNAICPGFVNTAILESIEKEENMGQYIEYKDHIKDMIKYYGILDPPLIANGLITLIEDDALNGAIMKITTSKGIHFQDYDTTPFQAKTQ
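20 nM HPGD preincubated 15 min at room temperature with compound in 50 mM Tris-HCl pH 8, 0.01% Tween 20. Started with 1 mM NAD+ and 30 uM prostaglandin E2; NADH fluorescence (360/450 nm) read 5 times over 30-s intervals, last minus first.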
ALDH1A1 block: blocks purified human ALDH1A1 activity; P00352; Purified ALDH1A1, NADH fluorescence, propionaldehyde substrate; Potency, µM (doses to about 75.3 µM), most hits filed as inhibitors; hit rate 7.3% among 220,000
PNC inhibitor: inhibitors of perinucleolar compartment assembly | hit rate 3.1% among 140,000 | AID 2417 | PC3M PTB-GFP, PNC prevalence imaging, 16 h; stronger effect = lower value | activity change (PNC), negative = inhibition, % at 10 µM;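 active means readout at or below -70, meaning at least 70% loss of cells showing the perinucleolar compartment, a nuclear body marking cancer cells; inconclusive means readout between -30 and a set limit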
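Compounds are pinned in duplicate onto adhered PC3M cells stably expressing GFP-tagged PTB and incubated 16 h at 37 C. Cells are then fixed, nuclei stained with Hoechst, and PNC-positive cells counted.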
Large screens that a line does not name were inactive; ! = repeats disagree. Unless noted, the call rests on the fitted dose curve; in most records, active means well fitted inhibition curve with a large enough effect (not every such curve was filed as active); inconclusive means small, poorly fitted or top-dose-only effect, or another doubt; inactive means no such curve, though single readings can be large or run the other way.

COc1cccc(C(=O)NC(=S)Nc2ccc3oc(=O)ccc3c2)c1	ALDH1A1 block 1.4µM (no result: HPGD inh)
Cc1cc(C(=O)N/N=C2\CC(=O)CC(C)(C)C2)c(C)n1-c1ccc(F)cc1	ALDH1A1 block 28µM
O=C(CCCC(=O)N(CC(=O)NC1CCCC1)C1CCCC1)Nc1ccccn1	ALDH1A1 block inconclusive, PNC inhibitor -123
COc1ccc(C(=O)NC(=S)Nc2ccccc2N2CCOCC2)cc1[N+](=O)[O-]	ALDH1A1 block 7.08µM
N=C1S/C(=C\c2ccco2)C(=O)N1c1nccs1	ALDH1A1 block 10µM (no result: HPGD inh, PNC inhibitor)
CCCc1n(CC)c2ccccc2[n+]1CC(O)COC1CCCCC1 (centres undefined)	ALDH1A1 block inconclusive (no result: HPGD inh, PNC inhibitor)
CCc1n(CC(O)COC2CCCCC2)c2ccccc2[n+]1C (centres undefined)	JMJD2E inh 10µM, ALDH1A1 block inconclusive (no result: HPGD inh, PNC inhibitor)
Cc1cc(C)n(CC(=O)N/N=C/c2cc(Br)cc([N+](=O)[O-])c2O)n1	ALDH1A1 block 20µM (no result: HPGD inh, PNC inhibitor)
O=C(CSc1nccc(=O)[nH]1)c1ccco1	none (no result: HPGD inh, PNC inhibitor)
CCC(CC)c1nnc(NC(=O)CN2C(=O)c3ccccc3C2=O)s1	none (no result: HPGD inh, PNC inhibitor)
C=CCOC(=O)C1=C(C)NC(SC)=C(C#N)C1c1ccc(OCC)cc1 (centres undefined)	JMJD2E inh inconclusive, ALDH1A1 block 20µM (no result: HPGD inh)
Cc1occc1C(=O)Nc1cccc([N+](=O)[O-])c1	none
O=C1OC2(CCCCC2)OC(=O)C1=CNc1ccc2c(c1)OCO2	ALDH1A1 block 0.891µM
CCNc1oc(COc2ccccc2F)nc1C#N	HPGD inh 14µM, ALDH1A1 block inconclusive
Cc1sc2nc(C3CC3)nc(NCCNS(C)(=O)=O)c2c1C	ALDH1A1 block 32µM
CN(CC(=O)Nc1ccccc1C(F)(F)F)C(=O)COc1ncnc2ccccc12	JMJD2E inh inconclusive (no result: HPGD inh, PNC inhibitor)
Cc1cccc(CNc2cc(-c3ccccc3C)ncn2)c1	HPGD inh 16µM, ALDH1A1 block inconclusive (no result: PNC inhibitor)
Cc1cccc(OC(C)C(=O)N/N=C\c2ccncc2)c1 (centres undefined)	none (no result: HPGD inh, PNC inhibitor)
COCCn1c(C)cc(C2=NNC(=Nc3ccccc3)SC2)c1C	ALDH1A1 block inconclusive
CC(C)=CCC/C(C)=C/CO/N=C1/C[C@@H](O)[C@@H](O)[C@@H]2[C@@H]3C(=O)N(C4CCCCC4)C(=O)[C@H]3CC[C@@H]12	none (no result: JMJD2E inh, HPGD inh, PNC inhibitor)
CC(C)CN1CC2(CCN(C(=O)c3ccco3)CC2)C1	none (no result: JMJD2E inh, PNC inhibitor)
O=C(CCN1C(=O)C2C3C=CC(C3)C2C1=O)Nc1ccccc1 (centres undefined)	none (no result: HPGD inh, PNC inhibitor)
Cc1ccc(OC(C)C)c(CN(CCO)CCO)c1	PNC inhibitor -90.8
COc1ccc2[nH]c(=O)c(CN(C(=O)c3cccnc3)c3ccccc3)cc2c1	JMJD2E inh inconclusive, HPGD inh inconclusive, ALDH1A1 block inconclusive
COc1ccc(C2=NOC(C(=O)NCc3cccs3)C2)cc1OC (centres undefined)	none
CCOc1ccc(C(CC(=O)O)NC(=O)c2cccs2)cc1OC (centres undefined)	none (no result: HPGD inh, PNC inhibitor)
CCOc1cccc(N2C(=O)CC(NNC(=O)c3ccc(Br)o3)C2=O)c1 (centres undefined)	ALDH1A1 block 11µM (no result: HPGD inh, PNC inhibitor)
Cc1cc2n(n1)SC(Nc1cccc3ccccc13)N2 (centres undefined)	JMJD2E inh inconclusive, ALDH1A1 block 13µM
CCOc1ccc(C(=O)N2CCCCCC2)cc1	HPGD inh 2µM
Cn1c(=O)c2c(nc(CN3CCOCC3)n2CCCc2ccccc2)n(C)c1=O	none
O=C(Nc1ccc(F)cc1)Nc1ccccc1C(=O)NCCN1CCNC1=O	JMJD2E inh inconclusive (no result: HPGD inh, PNC inhibitor)
O=C(O)c1cc(O)ccc1NC(=O)c1cccc2ccccc12	none (no result: HPGD inh, ALDH1A1 block, PNC inhibitor)
Cc1cc(C(=O)NC(=S)Nc2ccccc2N2CCCC2)ccc1[N+](=O)[O-]	ALDH1A1 block inconclusive
C[C@H](CN(C)C)C(=O)c1ccccc1C(=O)O	none (no result: JMJD2E inh, PNC inhibitor)
CN(c1ccc(C(=O)Nc2nccs2)cc1)S(=O)(=O)c1ccccc1	HPGD inh 8.91µM
Cc1ccc2cc(C(c3nnnn3C3CCCC3)N3CCN(c4ccc(F)cc4)CC3)c(=O)[nH]c2c1 (centres undefined)	JMJD2E inh inconclusive, ALDH1A1 block 11µM
COc1cccc(C(=O)NC(=S)Nc2ccc(N3CCCC3)cc2)c1	ALDH1A1 block 9.5µM
COc1ccc(CNc2nc3ccccc3n2C)c(OC)c1	none (no result: HPGD inh, PNC inhibitor)
Cn1c(-c2ccccc2)cnc1SCC(=O)N1CCCc2ccccc21	ALDH1A1 block 10µM, PNC inhibitor inconclusive
O=C(CCC1CCCC1)NC1CCCCC1	HPGD inh 16µM
O=P(c1ccccc1)(c1ccccc1)c1nc(-c2ccc(Cl)cc2)oc1N1CCOCC1	JMJD2E inh 3.16µM, ALDH1A1 block inconclusive (no result: HPGD inh, PNC inhibitor)
COC(=O)c1sc(=S)n(Cc2ccccc2)c1C	ALDH1A1 block 8.9µM (no result: HPGD inh, PNC inhibitor)
COc1ccc(NC(=S)NCc2ccc(S(N)(=O)=O)cc2)c(OC)c1	HPGD inh 14µM, ALDH1A1 block inconclusive
CCOc1ccccc1NC(=O)CCCn1cc([N+](=O)[O-])cn1	ALDH1A1 block inconclusive (no result: HPGD inh, PNC inhibitor)
COC(=O)CSc1ncnc2c(C)csc12	none (no result: HPGD inh, ALDH1A1 block, PNC inhibitor)
COc1ccc2ccc(=O)oc2c1CC=C(C)C	ALDH1A1 block inconclusive
COc1ccc2[nH]c(=O)c(CN(C(=O)c3ccccn3)c3ccccc3)cc2c1	HPGD inh inconclusive, ALDH1A1 block inconclusive, PNC inhibitor -92
Cc1ccc(/C=N\NC(=O)c2cc(OCC(F)(F)F)ccc2OCC(F)(F)F)cc1	PNC inhibitor inconclusive
CCn1c(=O)c(=O)[nH]c2cc(C(=O)N3CCN(Cc4ccc5c(c4)OCO5)CC3)ccc21	JMJD2E inh inconclusive (no result: HPGD inh, PNC inhibitor)
CC(C)NC(=O)NC(=O)COC(=O)Cc1ccsc1	ALDH1A1 block 14.1µM
Cc1cc(C)n(-c2n[nH]c(C)c2[N+](=O)[O-])n1	none (no result: HPGD inh, PNC inhibitor)
O=S(=O)(c1ccccc1)N1CCC2(CCN(c3ccc(-c4ccccc4)cc3)CC2)CC1	ALDH1A1 block inconclusive (no result: JMJD2E inh, PNC inhibitor)
O=C(CCN1C(=O)C2C3C=CC(C3)C2C1=O)NCCc1ccccc1Cl (centres undefined)	ALDH1A1 block 8.9µM
N#Cc1c(-c2cccs2)nc(SCC(=O)c2cccs2)[nH]c1=O	HPGD inh 16µM
Cc1ccc2ncccc2c1NS(=O)(=O)c1ccccc1	ALDH1A1 block 32µM
COc1ccccc1C(=O)NCC(=O)N/N=C/c1cn[nH]c1-c1ccccc1	none (no result: HPGD inh, PNC inhibitor)
COc1ccc(C(=O)NC(=S)Nc2ccc(N3CCCC3)cc2)cc1	ALDH1A1 block 10µM (no result: HPGD inh, PNC inhibitor)
Cn1c(=O)c2c(nc(CN3CCN(CCO)CC3)n2CCc2ccccc2)n(C)c1=O	ALDH1A1 block 28µM (no result: HPGD inh, PNC inhibitor)
C[C@H]1Cc2c(COc3ccccc3)nc3c(c2CO1)CN(C(=O)NCCc1c[nH]c2ccccc12)CC3	none (no result: PNC inhibitor)
Cc1ccc(C2C=C(c3ccc4c(c3)OCO4)Nc3ncnn32)cc1 (centres undefined)	JMJD2E inh inconclusive, ALDH1A1 block inconclusive
O=C(COC(=O)c1ccc([N+](=O)[O-])s1)NCc1ccccc1	ALDH1A1 block inconclusive (no result: HPGD inh)
Cc1ccc(OCC(=O)Nc2ccc(N(C)C)cc2)cc1	none
CC1Cc2ccccc2N1C(=O)COC(=O)c1c2c(nc3ccccc13)CCCCC2 (centres undefined)	PNC inhibitor inconclusive
